Structures are written as SMILES. Unmarked numbers belong to inactive results.

For experiment [1], the system named is Sporothrix brasiliensis CBS 133006. Briefly: growth inhibition relative to untreated control; higher = more growth inhibition (more antifungal activity), active = 80 or more; extreme values may be limits of the assay. The following applies: 1 µM; 48 h. Summed up: (§1)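 The reported figure is percent growth inhibition relative to untreated cells, from quadruplicate runs. Yeast-form cells of the reference isolates at 1 x 10^5 CFU/ml were exposed to library compounds at a final 1 μM for 48 h at 35°C in 5% CO2, and growth was assessed by microscopy and spectrophotometric readings.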

Experiment [2] deals with Sporothrix schenckii ATCC 32286. The experiment is described as above. The following applies: 1 µM; 48 h. Summed up: as §1

With `FC(F)(F)c1cc(NCCc2ccccc2)nc(-c2ccccn2)n1`, the growth inhibition in experiment [1] is 10%; in experiment [2], 9.75%.

`NCCN(C(=O)c1ccc(Cl)cc1Cl)c1ccc(OCc2ccc(Cl)cc2)cc1`: the values for the growth inhibition in experiment [1] and in experiment [2] were 9.75% and 7%, respectively.

As for `Cc1nc2ccccn2c1C(=O)NCc1ccc(Cl)cc1`, the growth inhibition was 14% in experiment [1] and 16% in experiment [2].

For `O=C(Nc1nnc(-c2ccc(Cl)s2)o1)c1ccc(Cl)s1`, the growth inhibition was 27.8% in experiment [1] and 42% in experiment [2].

For `O=C(Nc1ccc(F)c(-c2nc3cc(-c4ccccc4)cnc3[nH]2)c1)N1CCCC1`, the growth inhibition was 12.5% in experiment [1] and 7.75% in experiment [2].

With `CN1CCN(c2nccc3nc(-c4ccc(F)c(F)c4)[nH]c23)CC1`, the growth inhibition in experiment [1] and in experiment [2] was 0% each time.

For `CCCn1c(CNc2ccccc2O)nc2ccccc21`, the values for the growth inhibition in experiment [1] and in experiment [2] were 11.2% and 13.2%, respectively.

`CCCCc1ccc(NC(=O)Nc2ccc(O[C@H]3CCCC[C@@H]3N(C)c3ccccc3)c(F)c2)cc1`: the growth inhibition in experiment [1] is 0%; in experiment [2], 4.25%.

`CC(=O)OCC1OC([S-])C(OC(C)=O)C(OC(C)=O)C1OC(C)=O.CCP(CC)CC.[Au+]` (stereo unspecified): the figures for the growth inhibition in experiment [1] and in experiment [2] were 25.5% and 55%, respectively.

Consider `Cc1ccc2oc(-c3cc(NC(=O)Cc4ccccc4)ccc3Cl)nc2c1`, for which the growth inhibition in experiment [1] is 14.5%; in experiment [2] it was 11.2%.

As to `CC(=O)Nc1ccc(NC(=O)c2cc(-c3cc(Cl)ccc3O)n[nH]2)cc1`, the growth inhibition in experiment [1] was 9.5%; in experiment [2], 0%.

For the compound `CC(Oc1ccccc1)C(=O)Nc1nc(-c2ccccn2)cs1` (stereo unspecified), the growth inhibition in experiment [1] was 18%; in experiment [2], 0%.

For `CC1COC2(CCN(c3nc(=O)c4cc(C(F)(F)F)cc([N+](=O)[O-])c4s3)CC2)O1` (stereo unspecified), the growth inhibition in experiment [1] is 15%; in experiment [2], 1.5%.

Turning to `OCc1ccc(-c2cncc(Nc3cccc(Cl)c3)c2)cc1`, the growth inhibition in experiment [1] is 25.5%; in experiment [2], 6.75%.

Take `O=C(C1CCCCC1)N1CC(=O)N2CCc3ccccc3C2C1` (stereo unspecified): the growth inhibition in experiment [1] was 2.25%; in experiment [2], 10.2%.

Take `O=C(NC1CC1)c1ccc(N2CCC(Cc3ccccc3)CC2)nc1`: the growth inhibition was 6.5% in experiment [1] and 19.8% in experiment [2].

As for `COc1cccc(OC)c1C(=O)Nc1ccc(Cl)c(-c2nc3ccccc3s2)c1`, the growth inhibition is 7.75% in experiment [1] and 0.75% in experiment [2].

For the compound `Cc1ccccc1C(=O)N1N=C(Nc2ccccc2)SC1(C)C`, the growth inhibition was 10.5% in experiment [1] and 16% in experiment [2].

Take `CC(C)(C)c1ccc(N[C@@H]2CCCC[C@H]2NC(=O)c2ccco2)cc1`: the growth inhibition in experiment [1] is 7.25%; in experiment [2], 0.75%.

Turning to `CNC(=O)C1Cc2c([nH]c3cc(Cl)ccc23)C2(CCN(CCc3ccccc3)CC2)N1` (stereo unspecified), the growth inhibition in experiment [1] was 10.8%; in experiment [2] it was 0%.

On to `O=C(Nc1cccc(-c2ccc(NCCCN3CCCC3)nc2)c1)c1ccccc1`, for which the results for the growth inhibition in experiment [1] and in experiment [2] were 14.8% and 6%, respectively.

In the case of `CC(=O)Nc1ccc(-c2noc(CC3CCCN(Cc4cccc(F)c4C)C3)n2)cc1` (stereo unspecified), the growth inhibition in experiment [1] was 10.2%; in experiment [2] it was 0.5%.

Consider `CC[C@@H]([C@H](C)O)n1ncn(-c2ccc(N3CCN(c4ccc(OC[C@@H]5CO[C@@](Cn6cncn6)(c6ccc(F)cc6F)C5)cc4)CC3)cc2)c1=O`, for which the growth inhibition is 73% in experiment [1] and 88.5% (active) in experiment [2].

As to `CC(C)(C)n1nc(Cc2ccc(F)c(Cl)c2)c2c(N)ncnc21`, the growth inhibition in experiment [1] is 14.2%; in experiment [2], 0%.

For the compound `CCN(CC)CCCN1CCN(C(=O)c2cccc(-c3noc(C(F)(F)F)n3)c2)CC1`, the growth inhibition in experiment [1] is 25%; in experiment [2] it was 0%.

For the compound `COc1cc(C(F)(F)F)nc2ccc(C)c(N)c12`, the figures for the growth inhibition in experiment [1] and in experiment [2] were 6.75% and 14.5%, respectively.

Take `FC(F)(F)c1ccc(N(c2cccnc2)C2CCN(c3ccc(C(F)(F)F)cn3)CC2)cc1`: the growth inhibition in experiment [1] and in experiment [2] was 0% each time.

For `c1ccc(C[C@@H]2CN(c3nccc(Oc4ccc(-n5ccnc5)cc4)n3)CCN2)cc1`, the growth inhibition is 10.2% in experiment [1] and 9.5% in experiment [2].

As to `CCNC(=O)C(C)Nc1nc(-c2cccnc2)nc2sc(C)c(C)c12` (stereo unspecified), the growth inhibition is 2.25% in experiment [1] and 16% in experiment [2].

On to `N#Cc1nc(-c2ccccc2)oc1S(=O)(=O)c1ccc(Cl)cc1`, for which the growth inhibition in experiment [1] was 48.8%; in experiment [2], 6.25%.

As for `CN(C)c1cc(NC(=O)Nc2ccccc2)c2ccccc2n1`, the growth inhibition in experiment [1] is 0%; in experiment [2], 0.75%.

For `COc1ccc(-c2cnc3ccc(NCc4ccc(S(N)(=O)=O)cc4)nn23)cn1`, the growth inhibition in experiment [1] was 26.8%; in experiment [2], 18.2%.

Regarding `COC(=O)c1ccc(F)cc1NS(=O)(=O)c1cccc(-c2cnn(Cc3ccccc3)c2)c1`, the growth inhibition is 12% in experiment [1] and 20.2% in experiment [2].

`O=C(Nc1ccccc1)c1ccc(-c2cc3ccncc3cc2OC2CCNCC2)s1`: the growth inhibition in experiment [1] is 8.75%; in experiment [2], 11%.

Regarding `OCCc1ccc(Nc2nccc(-c3nnc4ccccn34)n2)cc1`, the growth inhibition is 28.2% in experiment [1] and 2.5% in experiment [2].

For `CC(C)C(C(=O)Nc1ccc(S(=O)(=O)N(C)C)cc1)c1ccc(Cl)cc1` (stereo unspecified), the growth inhibition in experiment [1] is 17.5%; in experiment [2], 0.5%.

`O=C(Nc1ccc(N2CCNCC2)cc1)c1ccn2ncc(-c3cccc(Cl)c3)c2n1`: the growth inhibition was 12% in experiment [1] and 14.5% in experiment [2].

As to `Cc1nn(C)cc1C(C)Nc1nncc(-c2ccc(C(F)(F)F)cc2)n1` (stereo unspecified), the growth inhibition in experiment [1] was 16%; in experiment [2], 4.75%.

For the compound `CC(=O)Oc1ccccc1C(=O)Nc1ncc([N+](=O)[O-])s1`, the values for the growth inhibition in experiment [1] and in experiment [2] were 3.5% and 14%, respectively.

As to `COc1cccc(-n2nnnc2S(C)(=O)=O)c1`, the growth inhibition in experiment [1] was 0%; in experiment [2], 22.8%.

Consider `COc1cc2ncnc(NC3CCN(Cc4ccccc4)CC3)c2cc1OC`, for which the growth inhibition in experiment [1] is 8%; in experiment [2], 0%.

Take `CC(C)c1ncc(-c2ccncc2)c([C@H]2CC[C@H](CNC(=O)c3cccnc3)CC2)n1`: the figures for the growth inhibition in experiment [1] and in experiment [2] were 4.5% and 8.25%, respectively.

For `C[C@]1(O)C[C@@H](c2nc(-c3ccc4ccc(-c5ccccc5)nc4c3)c3c(N)nccn32)C1`, the growth inhibition in experiment [1] is 6%; in experiment [2], 23%.

For the compound `O=C([C@@H](c1ccc(Cl)cc1)c1cccnc1)N1CCN(c2ccc(C(F)(F)F)cc2)CC1`, the growth inhibition in experiment [1] was 25.2%; in experiment [2] it was 2%.

Take `CCC(C)NC(=O)c1ccc(NC(=O)C2(c3ccccc3)CCCC2)cc1` (stereo unspecified): the growth inhibition was 5.5% in experiment [1] and 4.25% in experiment [2].

As to `COc1ccc(OC)c(NCc2ccc3nc(N)nc(N)c3c2Cl)c1`, the growth inhibition in experiment [1] was 93.8% (active); in experiment [2], 89.2% (active).

For `COc1ccc(N(CCc2cccc(C)n2)C(=O)C2CCCCC2)cc1`, the growth inhibition in experiment [1] is 5.75%; in experiment [2] it was 0%.

`CCN(CC)C(=O)N1CCN(C)CC1`: the values for the growth inhibition in experiment [1] and in experiment [2] were 4% and 1%, respectively.

As to `CCc1ccc([C@@H]2C[C@H](C(F)(F)F)n3ncc(C(=O)NCc4ccc(OC)cc4)c3N2)cc1`, the growth inhibition is 15.5% in experiment [1] and 12.2% in experiment [2].

Regarding `CCOC(=O)c1cc(-c2csc(Nc3c(C)cc(C)cc3C)n2)on1`, the figures for the growth inhibition in experiment [1] and in experiment [2] were 10.5% and 3.75%, respectively.

As for `Oc1c(I)cc(I)c2cccnc12`, the growth inhibition is 99.5% (active) in experiment [1] and 94.5% (active) in experiment [2].

Turning to `CCN(CC)CCCCCCNc1cc(OC)cc2c(C)ccnc12`, the growth inhibition in experiment [1] is 7%; in experiment [2] it was 2.25%.

As for `CC(Oc1cccc(Cl)c1)C(=O)Nc1ccc2oc(-c3ccncc3)nc2c1` (stereo unspecified), the growth inhibition in experiment [1] was 20%; in experiment [2], 4.25%.

Take `CN1CCC(NCc2cccc(-c3ccc(S(=O)(=O)NCc4ccccc4)cc3)c2)CC1`: the growth inhibition in experiment [1] is 8%; in experiment [2], 13.5%.

For the compound `CN1CCN(c2cc(-c3ccc(F)cc3)nc(-c3ccncc3)n2)CC1`, the growth inhibition in experiment [1] is 7%; in experiment [2], 12.2%.

Turning to `CC1=NN(c2nc3ccccc3s2)C(=O)C1Cc1cccc2ccccc12` (stereo unspecified), the results for the growth inhibition in experiment [1] and in experiment [2] were 17.2% and 14.8%, respectively.

Take `CS(=O)(=O)c1ccccc1C(=O)N(Cc1ccccc1)c1ccccc1`: the growth inhibition in experiment [1] is 13.2%; in experiment [2], 24%.

As for `CC(C)(C)C(=O)N(CCCCCCN1C[C@H](O)[C@@H](O)[C@H](O)[C@H]1CO)C1CCCCCC1`, the growth inhibition is 6.25% in experiment [1] and 8% in experiment [2].

`O=C(CCC1CCCCC1)Nc1cccc(-c2nnc(-c3ccco3)o2)c1`: the growth inhibition in experiment [1] and in experiment [2] was 2.5% in each case.

For `Nc1nc(N)c2c3c(sc2n1)CN(Cc1ccccc1)CC3`, the growth inhibition in experiment [1] is 21.5%; in experiment [2], 11%.

`CCCCc1ccc(C(=O)Nc2nccc3ccccc23)nc1`: the growth inhibition in experiment [1] was 23.5%; in experiment [2], 1%.

Turning to `Cc1cc(Nc2ccncc2)n2nc(C)c(-c3ccccc3Cl)c2n1`, the growth inhibition is 5% in experiment [1] and 4.75% in experiment [2].

Take `CC(C)(CN)c1nc(-c2ccc(Cl)c(O)c2)c(-c2ccnc(N)n2)[nH]1`: the growth inhibition in experiment [1] is 7%; in experiment [2] it was 21.8%.

`CC1CC1C(=O)NC1CCN(CC2(c3ccccc3)CCCCC2)CC1` (stereo unspecified): the growth inhibition in experiment [1] was 12.8%; in experiment [2], 20.5%.

In the case of `CO[C@@H](C(=O)N1Cc2[nH]nc(NC(=O)c3ccc(N4CCN(C)CC4)cc3)c2C1)c1ccccc1`, the growth inhibition is 16.2% in experiment [1] and 1.5% in experiment [2].

As to `NC(CC(=O)c1ccc(Cl)cc1Cl)C(Cl)(Cl)Cl` (stereo unspecified), the growth inhibition was 9.25% in experiment [1] and 14% in experiment [2].

As to `Cc1cc(Cl)ccc1NC(=O)CCc1ccc(S(=O)(=O)NCC(C)C)cc1`, the results for the growth inhibition in experiment [1] and in experiment [2] were 9.75% and 0%, respectively.

For `Cc1cnc(N2CCN[C@@H](Cc3ccccc3)C2)nc1Oc1ccc(-n2ccnc2)cc1`, the results for the growth inhibition in experiment [1] and in experiment [2] were 2.75% and 6.5%, respectively.

For `Cc1cc(C(=O)Nc2ccc(-c3ccccc3)cc2)no1`, the growth inhibition in experiment [1] was 1.75%; in experiment [2], 17%.

Consider `Cc1ccc(-c2nc(CN(Cc3ccccn3)C(C)C)cs2)o1`, for which the figures for the growth inhibition in experiment [1] and in experiment [2] were 24% and 1.75%, respectively.

Regarding `Cc1ccc2[nH]c(C3CCCNC3)c(-c3ccncc3)c2c1` (stereo unspecified), the growth inhibition is 19% in experiment [1] and 7.75% in experiment [2].

As for `CNc1snc(C)c1C(=O)NCCOc1ccc(OC)cc1`, the growth inhibition in experiment [1] was 12.2%; in experiment [2], 7.5%.

In the case of `CC1CCCN(C(=O)C(C)Nc2cc(Cl)ccc2N2CCOCC2)C1` (stereo unspecified), the growth inhibition was 11.5% in experiment [1] and 0.5% in experiment [2].

(Values after the supplement of paper PMC7556523.)
